Screening data as filed in PubChem.
An excerpt weighted towards active compounds, which were near 10% of everything screened.
JMJD2A Tudor – inhibitors of human JMJD2A Tudor domain. AlphaScreen JMJD2A-Tudor / H3K4me3 peptide binding. 390,000 compounds, 4.4% hits. Potency, µM (doses to about 114 µM), without a hit: top-dose activity change, negative = inhibition, hits mostly inhibitors. O75164. AID 504339; further: on the % scale 0 is the no-effect control and ±100 the full control effect; nearly all actives have a fitted effect of over 50% in size
BAZ2B block – inhibitors of human BAZ2B bromodomain; AlphaScreen BAZ2B-H3K14Ac peptide displacement; Q9UIF8; AID 504333; 360,000 compounds, 4.4% hits; Potency, µM (top dose mostly 114 µM), for the others: at the top dose activity change, negative = inhibition, hits mostly inhibitors; further: on the % scale 0 is the no-effect control and ±100 the full control effect; nearly all actives have a fitted effect of over 60% in size
Target sequence (Q9UIF8 whole entry, looked up): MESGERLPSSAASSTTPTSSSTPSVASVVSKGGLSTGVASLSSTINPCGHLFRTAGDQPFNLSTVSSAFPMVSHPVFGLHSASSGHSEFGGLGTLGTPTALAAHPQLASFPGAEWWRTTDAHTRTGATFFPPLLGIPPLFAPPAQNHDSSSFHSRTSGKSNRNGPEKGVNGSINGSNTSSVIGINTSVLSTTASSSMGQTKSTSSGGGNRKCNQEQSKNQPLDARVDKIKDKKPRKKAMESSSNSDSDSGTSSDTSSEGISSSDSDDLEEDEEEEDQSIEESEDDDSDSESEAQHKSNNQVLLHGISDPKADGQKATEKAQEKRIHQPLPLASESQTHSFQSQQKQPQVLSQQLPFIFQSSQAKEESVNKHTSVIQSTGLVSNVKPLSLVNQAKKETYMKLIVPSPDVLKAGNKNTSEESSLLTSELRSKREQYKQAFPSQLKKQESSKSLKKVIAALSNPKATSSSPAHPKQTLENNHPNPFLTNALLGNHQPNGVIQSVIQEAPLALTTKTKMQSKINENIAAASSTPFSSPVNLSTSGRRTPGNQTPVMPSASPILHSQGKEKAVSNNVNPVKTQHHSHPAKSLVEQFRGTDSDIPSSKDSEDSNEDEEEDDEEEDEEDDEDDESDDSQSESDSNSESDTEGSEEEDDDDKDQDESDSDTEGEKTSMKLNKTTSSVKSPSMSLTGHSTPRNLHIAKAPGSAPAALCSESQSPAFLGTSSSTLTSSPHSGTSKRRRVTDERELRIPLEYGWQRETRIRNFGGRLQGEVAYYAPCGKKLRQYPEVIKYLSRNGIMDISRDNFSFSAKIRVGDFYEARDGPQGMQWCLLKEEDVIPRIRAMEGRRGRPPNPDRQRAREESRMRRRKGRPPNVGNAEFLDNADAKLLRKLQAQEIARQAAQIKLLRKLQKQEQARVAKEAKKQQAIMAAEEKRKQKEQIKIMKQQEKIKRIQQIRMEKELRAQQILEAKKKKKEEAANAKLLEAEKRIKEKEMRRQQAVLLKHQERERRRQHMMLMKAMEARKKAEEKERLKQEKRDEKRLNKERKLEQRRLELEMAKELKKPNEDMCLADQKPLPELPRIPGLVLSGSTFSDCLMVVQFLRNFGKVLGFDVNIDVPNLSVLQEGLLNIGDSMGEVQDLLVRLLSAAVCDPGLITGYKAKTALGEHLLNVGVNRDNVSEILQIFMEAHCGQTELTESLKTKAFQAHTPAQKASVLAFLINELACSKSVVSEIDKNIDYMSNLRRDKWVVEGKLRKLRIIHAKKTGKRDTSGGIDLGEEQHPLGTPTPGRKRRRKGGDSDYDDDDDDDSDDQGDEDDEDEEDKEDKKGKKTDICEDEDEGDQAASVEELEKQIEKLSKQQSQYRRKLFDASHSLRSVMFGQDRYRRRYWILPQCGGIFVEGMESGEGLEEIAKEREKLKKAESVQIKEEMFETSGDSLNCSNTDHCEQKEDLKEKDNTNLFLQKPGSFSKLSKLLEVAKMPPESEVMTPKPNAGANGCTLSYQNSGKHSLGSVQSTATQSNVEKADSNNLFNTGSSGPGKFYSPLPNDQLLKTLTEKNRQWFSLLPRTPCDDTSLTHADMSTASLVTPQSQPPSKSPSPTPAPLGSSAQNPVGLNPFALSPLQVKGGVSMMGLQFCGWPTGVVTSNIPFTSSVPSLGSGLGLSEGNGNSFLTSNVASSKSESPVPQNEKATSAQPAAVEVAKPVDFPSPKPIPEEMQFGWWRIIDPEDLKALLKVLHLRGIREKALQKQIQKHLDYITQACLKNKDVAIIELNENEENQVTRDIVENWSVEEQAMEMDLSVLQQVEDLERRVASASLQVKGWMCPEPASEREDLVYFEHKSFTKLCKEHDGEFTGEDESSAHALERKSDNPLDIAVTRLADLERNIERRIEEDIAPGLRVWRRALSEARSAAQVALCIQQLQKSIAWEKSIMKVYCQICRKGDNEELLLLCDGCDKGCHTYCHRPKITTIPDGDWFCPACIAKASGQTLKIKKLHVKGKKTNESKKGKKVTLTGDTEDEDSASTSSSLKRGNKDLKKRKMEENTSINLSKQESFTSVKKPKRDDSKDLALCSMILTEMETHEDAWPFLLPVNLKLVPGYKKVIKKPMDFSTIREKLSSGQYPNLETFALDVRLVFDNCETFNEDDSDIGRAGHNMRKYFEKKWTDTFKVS
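BAZ2B (50 nM) with biotin-H3(5-23)K14Ac peptide (50 nM) in PBS pH 7.4, 0.01% Tween-20, preformed 30 min, then compound 30 min at room temperature; top concentration 110uM. AlphaScreen streptavidin donor/nickel chelate acceptor beads (10 ug/mL final), 20 min dark, signal read.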
G9a block – blocks human histone lysine methyltransferase G9a. G9a H3K9 monomethylation, AlphaScreen, 2 h. Potency, µM (highest dose often 102 µM), without a hit: top-dose activity, negative = inhibition, actives largely listed as inhibitors. 350,000 compounds, 8.8% hits. AID 504332; further: on the % scale 0 is the no-effect control and ±100 the full control effect; nearly all actives have a fitted effect of over 75% in size
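Compounds were preincubated with 20 nM G9a for 15 min, after which biotinylated H3K9 peptide (500 nM) and SAM (20 uM) started a 2 h room-temperature reaction. Monomethylated product was quantified by antibody-based AlphaScreen chemiluminescence.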
HP1b chromo inh – blocks HP1-beta chromodomain binding to methylated histone tails. AID 540317. P83916. 390,000 compounds, 0.56% hits. Potency, µM (titrated, usually from 114 µM), for inactives: at the top dose activity change, negative = inhibition, hits mostly inhibitors. AlphaScreen HP1-beta / biotin-H3K9me3 peptide binding; further: nearly all actives have a fitted effect of over 70% in size
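Compound inhibition of the preformed complex between 50 nM HP1-beta and 50 nM biotinylated H3K9me3 peptide was read by AlphaScreen. Buffer was PBS pH 7.4 with 0.01% Tween-20. Incubations ran 30 min at room temperature, with 10 ug/mL donor/acceptor beads.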
L3MBTL1 block – inhibitors of human L3MBTL1; Q9Y468; AlphaScreen L3MBTL1–H3K9me1 peptide binding; Potency, µM (series often up to 57.1 µM), for the others: at the highest dose activity, negative = inhibition, actives largely listed as inhibitors; 230,000 compounds, 0.66% hits; AID 485360; further: on the % scale 0 is the no-effect control and ±100 the full control effect; nearly all actives have a fitted effect of over 60% in size
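Displacement of a biotinylated histone H3(1-15) peptide monomethylated at Lys9 (75 nM) from L3MBTL1 (50 nM) was measured by AlphaScreen after a 30 min room-temperature compound incubation; cefsulodin titration served as intraplate control.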
GLS inhibitor – glutaminase GLS (human) inhibition; 410,000 compounds, 0.21% hits; O94925; AID 624170; Potency, µM (titrated, usually from 45.5 µM), for inactives: at the top dose activity change, negative = inhibition, actives largely listed as inhibitors; GLS enzymatic activity, qHTS titration; further: on the % scale 0 is the no-effect control and ±100 the full control effect
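hKGA; 45 mM KH2PO4 pH 8.2 + 0.02% Tween-20; cpd via pin tool; 1 mM Gln soln; GluOx/HRP/Amplex Red; RT 30 min; fluor. t0 & final.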
An asterisk follows results filed as active; ? = inconclusive; / = not tested or not shown; [ ] = dose if it differs, or a comment. The call rests on the fitted dose curve; in most records, active means well fitted curve in the direction sought with a large enough effect; inconclusive means small, poorly fitted or top-dose-only effect, or another doubt; inactive means no such curve, though single readings can be large; an effect the other way counts as inactive or inconclusive. Potency means the concentration at half of the fitted maximal effect.

SMILES | JMJD2A Tudor | BAZ2B block | G9a block | HP1b chromo inh | L3MBTL1 block | GLS inhibitor
COc1ccc(Nc2nc(C)nc3c2nnn3Cc2ccccc2)cc1OC | 3% | 13% | -2%[59 µM] | 14% | -7% | 0%
CC(C)C[C@@H](CNCC(=O)[C@H](C)NC(=O)c1[nH]cnc1C(=O)N[C@@H](C)CN)NC(=O)c1nc[nH]c1C(=O)N[C@@H](Cc1ccccc1)C(=O)O | 79µM* | / | / | 14% | / | 0%
O=C1CSC(=S)N1N1C(=O)c2cccc([N+](=O)[O-])c2C1=O | / | ? | 6.3µM* | / | / | /
CC(=O)Nc1nonc1-c1nnc(SCc2ccccc2C)n1C | -8% | -12% | -2%[59 µM] | 27% | / | 9%
COC(=O)CCC(=O)OC1(C)C(=O)C=C2C=C(c3ccsc3)OC=C2C1=O (stereo not given) | 50µM* | / | / | ? | / | 13µM*
Cc1ccc2sc(-c3ccc(NC(=O)/C=C\C(=O)O)cc3)nc2c1 | -11%[57.1 µM] | / | 50µM* | -10% | / | 4%
COc1ccc(N2C(=S)N(C(=O)c3ccccc3)C(=Nc3ccccc3)C2=Nc2ccccc2)cc1 | ? | / | / | -53% | / | -21%
Cc1ccc(OCC(=O)N(Cc2ccc(N(C)C)cc2)CC2CCCO2)cc1C (stereo not given) | 50µM* | 32µM* | 14µM* | ? | / | 22%
COC(=O)c1ccc(NC(=O)C2CCN(C(=O)c3cc(OC)c(OC)c(OC)c3)CC2)cc1 | 45µM* | -31% | 10µM* | 12% | / | 0%
COc1cccc(-c2nc(N3CCN(C)CC3)c3ccccc3n2)c1 | / | / | -4%[0.501 µM] | / | / | /
COc1ccccc1/C=N/Nc1nncc2ccccc12 | ? | -33% | ? | -30% | -11% | 0%
CCc1ccc(NS(=O)(=O)c2cccc3nonc23)cc1 | -26%[11.4 µM] | ? | 45µM* | -12% | / | 7%
COc1ccc(N2CCN(C(=O)C3CCN(S(=O)(=O)c4cn(C)cn4)CC3)CC2)cc1 | -8% | -16% | -18%[12.7 µM] | 19% | / | 2%
Cc1nc2ccc(S(=O)(=O)N(CC(=O)Nc3ccc(F)cc3F)Cc3ccccc3)cc2s1 | -9% | -1% | 5%[59 µM] | 5% | / | -1%
CN(C)CCNC(=O)c1ccc2nc(Cc3ccccc3)oc2c1 | -11% | -3% | -8%[59 µM] | 12%[57 µM] | / | 6%
CC(=O)c1cccc(NC(=O)c2nccnc2C(=O)O)c1 | 20µM* | -10% | ? | 15% | 1% | 1%
COc1cccc(/C=N/NC(=O)c2c(-c3ccccc3)noc2C)c1OC | -9% | / | / | 23% | / | 1%
Cc1oc2c(c(C)cc3oc(=O)c(CC(=O)NCCc4ccccc4)c(C)c32)c1C | -8% | -6% | -9%[59 µM] | 17% | / | -14%
O=C1Nc2ccccc2/C1=N\c1sc2c(c1C(=O)Nc1ccccc1)CCCC2 | ? | -25% | 13µM* | 3% | 16%[11.4 µM] | /
CC(C)c1ccc(-c2nnc(N)s2)cc1 | -13% | 2% | 45µM* | -7% | 3% | -3%
COCCNCCCOc1ccc(C)cc1Br | 20µM* | 56µM* | / | -18% | 40% | -2%
CN1CCC(N(C)S(=O)(=O)c2ccc(NC(=O)COc3ccc([N+](=O)[O-])cc3)cc2)CC1 | -11% | ? | 13µM* | 24% | -14% | 5%
CCn1ccnc1CNCc1ccc(OCC(O)CN(C)Cc2ccccc2)cc1 (stereo not given) | ? | ? | / | 8% | -16% | 1%
CCOc1cc(N2CCOCC2)c(OCC)cc1NC(=O)C(C)Oc1ccccc1 (stereo not given) | 35µM* | / | / | -17%[57 µM] | -26% | 22%
COc1ccc([C@@H]2CC(=O)c3c(O)cc(O[C@@H]4O[C@H](CO[C@@H]5O[C@@H](C)[C@H](O)[C@@H](O)[C@H]5O)[C@@H](O)[C@H](O)[C@H]4O)cc3O2)cc1O | ? | 50µM* | -27%[12.7 µM] | -14% | / | ?
SMILES | JMJD2A Tudor | BAZ2B block | G9a block | HP1b chromo inh | L3MBTL1 block | GLS inhibitor
Cc1ccc(S(=O)(=O)c2c(C)nn(-c3ccccc3)c2OC(=O)c2ccc(Br)o2)cc1 | ? | -33% | ? | 8% | 2% | 17%
CC(NCC(O)COc1ccc2ccccc2c1)c1ccccc1 (stereo not given) | 0.79µM* | 50µM* | 14µM* | 45µM* | / | -7%
O=C(CC1C(=O)NCCN1Cc1ccc(Cl)c(F)c1)NC1CCCCC1 (stereo not given) | ? | 0% | 57% | 33% | / | -2%
CCOC(=O)C1=C(C)Nc2nc(=S)[nH]n2C1c1ccc(Cl)cc1 (stereo not given) | 16µM* | -29% | 1.3µM* | ? | -10% | -26%
Cc1ccc(C(=O)NC(=S)NNC(=O)COc2ccccc2C)cc1 | 22µM* | 4% | 3.5µM* | -14% | 16% | -2%
N#C/C(=C\c1ccc(N2CCCCC2)o1)C(N)=O | -15% | 28µM* | 28µM* | 8% | -16% | 10%
Cc1cc(=O)[nH]c(N/N=C/c2ccccc2Cl)n1 | 79µM* | -2% | 40µM* | 15% | / | 0%
Clc1cccc(N2CCN(CCCN3CCN(c4ccccc4)CC3)CC2)c1 | ? | / | / | -22%[57 µM] | / | 18%
COc1ccc(C2C(C(C)=O)=C(O)C(=O)N2c2nc3ccccc3s2)cc1OC (stereo not given) | ? | -29% | 50µM* | 41% | / | 13%
Cc1ccc(CSc2ccc(-c3ccco3)nn2)cc1 | -3% | -36% | 18µM* | 36% | -3% | -1%
c1ccc(-n2cnc3cc(NCc4cccs4)ccc32)cc1 | 56µM* | 50µM* | -7%[2.33 µM] | -32% | -20% | -10%
COc1ccc(NC(=O)CN2CCCN(Cc3ccc(Cl)cc3)S2(=O)=O)cc1Cl | -11% | -1% | 6%[59 µM] | 33% | / | 0%
Cc1occc1-c1nnc(SCC(=O)NCCc2ccccc2)n1C(C)c1ccccc1 (stereo not given) | -25% | ? | 56µM* | 9% | -1% | 13%
Cc1ccn2c(Nc3ccccc3C)c(-c3ccc(N4CCOCC4)cc3)nc2c1 | 45µM* | ? | 10µM* | -8% | / | -7%
CNC(=S)NCCc1cc2c(OC)ccc(OC)c2[nH]c1=O | 18µM* | / | ? | 8% | / | 31%
